Laboratory results published in the supplement of paper PMC10338343.
± gives the standard deviation.

The sequences below were run on MILI (PIWIL2) piRISC loaded with L1MC piRNA (26 nt) (assay: pre-steady-state target cleavage rate (min^-1); guide: L1MC piRNA 5'p-UAACUAAAUACUAUGCAAGCUGUAGG; MIWI and MILI are mouse PIWI proteins and EfPiwi is from a freshwater sponge; tags in brackets are library labels; higher = faster piRNA-guided slicing of the target). Conditions: auxiliary factor: none (no GTSF1).
Outline: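 In HEPES–potassium acetate buffer at 33 °C, […] transcribed, DNA-blocked target RNA library was mixed with 1 nM active affinity-purified piRISC carrying one synthetic guide, with or without 500 nM GTSF1 partner protein, for 0–8 or 0–960 min. Uncleaved targets were sequenced and normalised to depth and to weakly complementary targets; three trials were pooled and k3 was capped at 0.0001 min^-1. The pre-steady-state cleavage rate followed from a burst-and-steady-state fit.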
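Further: 1 nM active piRISC with 0.1 nM target library at 33 °C single turnover.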

Sequence	pre-steady-state target cleavage rate
UCCUGGAUGUCGAAGCAUAGUACUUUAGUUA	0.00317 ± 0.002
UCCUGGAUGUCCUUGCAUAGUGAUUUAGUUA	0.00503 ± 0.0028
UCCUGGAUGUCCUUGCUUACUAUUUAGUUA	0.00305 ± 0.0023
UCCUGCUAGAGCUUGCAUAGUAUUUACUUA	0.00284 ± 0.0026
UCCUGGAUGAGCUAGGAUAGUAUUUAGUUA	0.00494 ± 0.0027
UCCUGGAUGUCGUUGCAAAGUAUUUAGUUA	0.00739 ± 0.0022
UCCUCGUACAGCUUGGAUAGUAUUUAGUUA	0.00962 ± 0.0023
UCCUGGAUGAGCUAGCAAAGUAUUUAGUUA	0.00456 ± 0.0024
UCCUGGAUCAGCUUGCUUAGUAUUUACUUA	0.00642 ± 0.0022
UCCUGGAUGUCGUUGCUUAGUAUAUAGUUA	0.0122 ± 0.0029
UCCUCCUUCAGCUUGCAUAGUAUUUUGUUA	0.00287 ± 0.002
UCCUGGAUGACCUUGCAUUGUAUUUAGUUA	0.00446 ± 0.0029
UCCUGGAUGUGCUCGCAUAGUAUUUAGUUA	0.00981 ± 0.0026
UCCUGGAUGAGCUUGGAUAGUAUUUAGUAA	0.00491 ± 0.0023
UCCUGGUACAGCUUGCAUUGAAUUUAGUUA	0.00399 ± 0.0037
UCCUGGAUGAGCUUGCUAAGUAUUUAGUUA	0.00602 ± 0.0023
UCCUGGAUCAGCUUGCAUAGAUAUUUAGUUA	0.00307 ± 0.0026
UCCUGGAUGUGCUUGCUAGUAUUUAGUUA	0.00432 ± 0.0028
UCCUGGAUGUCGAUGCAUAGUAUUUAGUUG [g2:g17:cont:t1G]	0.00604 ± 0.0026
UCCUCCUACAGGUUGCAUUGUAUUUAGUUA	0.00725 ± 0.0019

Sequence	pre-steady-state target cleavage rate
UCCUGGAUGUCCUGUGCAUAGUAUUUAGUUA	0.0123 ± 0.0036
UCCUGCAACACCUUGCAUAGUAUUUAGUUA	0.00568 ± 0.0027
UCCUGGUACAGCUUGCAUAGUAUAUUAGUUA	0.0117 ± 0.0038
UCCUGGAACAGGAAGCAUAGUAUUUAGUAA	0.00297 ± 0.0027
UCCUGGAUGUCGUUGCAUAGUAUUGAGUUA	0.00363 ± 0.0032
UCCUCCUACAGCUUGCUUAGUAUUUAGUAA	0.0037 ± 0.0021
UCCUGGAUGUGCUUGCAGAGUAUUUAGUUA	0.00711 ± 0.0023
UCCUGGAUGUGCUAGCAUUGUAUUUAGUUA	0.00365 ± 0.0026
UCCUGGAUCAGCUUGCAUAGUAUUCUAGUUA	0.00658 ± 0.0024
UCCUGGAUGUGCUUGAUAGUAUUUAGUUA	0.00463 ± 0.002
UCCUGGAUGUCGUUGCAUUGUAUUUAGUUA	0.00572 ± 0.0024
UCCUGGAUGUCGUUGCAUCGUAUUUAGUUA	0.00872 ± 0.0025
UCCUGGAUGUCGAUGCAUAGUAUUUAAGUUA	0.00656 ± 0.0024
UCCUCCUACAGCUUGAUAGUAUUUAGUUA	0.00404 ± 0.0022
UCCUGGAUGAGCUUGGAUAGUUUUUAGUUA	0.00424 ± 0.0026
UCCUGGAACAGCUUGCAUAGUAUUUAGUUUA	0.00981 ± 0.003
UCCUGGAUGAGCUUGCAAACUAUUUAGUUA	0.00292 ± 0.0024
UCCUGGAUGUGCAUGGAUAGUAUUUAGUUA	0.0094 ± 0.0023
UCCUGGAUGUCGAAGCAUAGUAUCUUAGUUA	0.00455 ± 0.0025
UCCUGGUACAGCAACCAUAGUAUUUAGUAA	0.00382 ± 0.0021
